Bioassay records: PubChem, National Center for Advancing Translational Sciences (NCATS)
A selection: hits, their analogues and other compounds. The true share with any hit is near 19%.
TDP1 cell CPT: growth inhibition of DT40 Tdp1-/-;hTDP1 cells with camptothecin (screen for TDP1 inhibitors); Potency, µM (titrated, usually from 46.2 µM), for the others: top-dose activity change, negative = growth inhibition, usual class: inhibitors; chicken DT40 Tdp1-/-;hTDP1 cells + 20 nM CPT, ATP luminescence, 48 h; hit rate 12% among 420,000; also: potency is read from the fitted curve at half-maximal effect; % is scaled to controls: 0 for no effect and ±100 for the full control effect; nearly all actives have a fitted effect of over 55% in size
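Chicken DT40 Tdp1-/- cells stably complemented with human TDP1 were seeded at 400 cells/well in medium containing 20 nM camptothecin, exposed to pin-transferred compounds, and grown at 37 °C for at least 48 hr. Viability was read as ATP luminescence.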
HepG2 tox: HepG2 cytotoxicity, counter-screen for TGF-b inhibitors; hit rate 0.76% among 410,000; HepG2 CAGA-GFP viability, ATP luminescence, 18 h; Potency, µM (top dose mostly 46.1 µM), for inactives: at the highest dose activity change, negative = cytotoxicity, most hits filed as cytotoxic; also: potency is read from the fitted curve at half-maximal effect
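CellTiter-Glo luminescence gave cytotoxicity after 18 hours at 37 degrees C. The cells were HepG2 CAGA-GFP in 1% FBS DMEM, stimulated with 500 pg/mL TGF-beta after compound addition. %Activity was normalised to no-cell wells (complete cell-killing) and DMSO (no toxicity), and curves were fitted and classified.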
TGFb inhibitor: TGF-b pathway inhibition. HepG2 CAGA-GFP TGF-b/SMAD3 reporter, GFP fluorescence, 18 h; TGF-beta stimulated, 500 pg/mL final. Potency, µM (doses to about 46.1 µM), for inactives: at the highest dose activity, negative = inhibition, usual class: inhibitors. hit rate 1.2% among 410,000; also: potency is read from the fitted curve at half-maximal effect; % is scaled to controls: 0 for no effect and ±100 for the full control effect; nearly all actives have a fitted effect of over 65% in size
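Read-out: total well GFP (ex488/em500-530) summed from mean per-cell fluorescence. Cells: HEPG2 CAGA-GFP, 1% FBS DMEM, 18 h at 37 degrees C with 500 pg/mL final TGF-beta. Unstimulated wells served as the full-inhibition control; stimulated DMSO wells = 0%.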
DT40 TDP1 no CPT: qHTS for Inhibitors of human tyrosyl-DNA phosphodiesterase 1 (TDP1): qHTS in cells in absence of CPT. DT40 Tdp1-/- hTDP1 cells, no CPT, ATP luminescence, 48 h. Potency, µM (titrated, usually from 46.2 µM), for the others: at the highest dose activity change, negative = growth inhibition, usual class: inhibitors. hit rate 15% among 420,000; also: potency is read from the fitted curve at half-maximal effect; % is scaled to controls: 0 for no effect and ±100 for the full control effect; nearly all actives have a fitted effect of over 55% in size
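Chicken DT40 Tdp1-/- cells complemented with human TDP1, screened without camptothecin (DMSO vehicle only), 400 cells/well. Compounds pin-transferred, cells incubated at 37 °C for at least 48 hr. Growth read as ATP-dependent luminescence (CellTiter-Glo, 30 min at RT).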
TDP1 block: blocks human tyrosyl-DNA phosphodiesterase 1. Q9NUW8. recombinant TDP1, AlphaScreen DNA substrate cleavage. Potency, µM (highest dose often 130 µM), for inactives: top-dose activity change, negative = inhibition, hits mostly inhibitors. hit rate 0.28% among 350,000; also: potency is read from the fitted curve at half-maximal effect; % is scaled to controls: 0 for no effect and ±100 for the full control effect; nearly all actives have a fitted effect of over 40% in size
Target sequence (Q9NUW8 whole entry, looked up): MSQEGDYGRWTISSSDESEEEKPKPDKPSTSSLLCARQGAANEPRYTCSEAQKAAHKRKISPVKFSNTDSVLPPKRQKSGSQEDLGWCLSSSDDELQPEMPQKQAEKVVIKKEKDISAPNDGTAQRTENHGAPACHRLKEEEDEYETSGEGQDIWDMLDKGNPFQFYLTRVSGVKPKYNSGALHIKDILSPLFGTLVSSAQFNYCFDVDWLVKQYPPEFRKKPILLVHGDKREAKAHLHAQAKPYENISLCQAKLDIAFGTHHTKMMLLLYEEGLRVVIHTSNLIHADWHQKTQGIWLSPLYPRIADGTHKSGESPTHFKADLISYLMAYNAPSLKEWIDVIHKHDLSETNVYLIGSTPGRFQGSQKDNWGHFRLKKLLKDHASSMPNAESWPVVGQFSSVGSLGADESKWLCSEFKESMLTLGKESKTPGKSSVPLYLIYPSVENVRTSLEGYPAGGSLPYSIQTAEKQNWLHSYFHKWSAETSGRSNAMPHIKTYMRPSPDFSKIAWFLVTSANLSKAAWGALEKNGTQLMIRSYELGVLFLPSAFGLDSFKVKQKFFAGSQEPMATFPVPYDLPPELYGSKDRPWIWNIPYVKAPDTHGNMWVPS
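Tdp1 1 nM final; 15 min RT w/ cpd; substrate 15 nM, 5 min; beads 10 ug/ml, 10 min; AlphaScreen read. Neg ctrl: no enzyme.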
IL-1B inflam inh: inhibitors of inflammasome signaling (IL-1 beta secretion). THP-1 LPS/ATP IL-1B secretion, AlphaLISA, 16 h; stronger effect = lower value. activity change, % at 57.5 µM. hit rate 4.7% among 360,000; in the data active = activity change below about -50%; inconclusive = mostly about -30% to -49%; also: % is scaled to controls: 0 for no effect and ±100 for the full control effect
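THP-1 cells pretreated 1 hr with compounds (up to 57.5 uM final), then stimulated with LPS (250 ng/mL final) plus ATP (1.25 mM final); secreted IL-1B measured by AlphaLISA after 16 hr, decreased signal indicating inhibition.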
The depositor's hits bear a star; ? = inconclusive; / = no result given; [ ] = dose if it differs, or a comment. Unless noted, calls follow the shape of the dose curve; as a rule, active = well fitted curve in the direction sought with a large enough effect; inconclusive = small, poorly fitted or top-dose-only effect, or another doubt; inactive = no such curve, though single readings can be large; an effect the other way counts as inactive or inconclusive.

SMILES | TDP1 cell CPT | HepG2 tox | TGFb inhibitor | DT40 TDP1 no CPT | TDP1 block | IL-1B inflam inh
CN1c2ccsc2/C(=N/Nc2ccccc2)CS1(=O)=O | 4.1µM* | -11% | 1% | 1.3µM* | ? | ?
O=C(CCNC(=O)c1ccccc1Cl)Nc1ccc(S(=O)(=O)Nc2nccs2)cc1 | -8% | -61% | 2% | -5% | 1% | -4
N#Cc1nc(Nc2ccc(Br)cc2)nc(NC2CCCC2)n1 | / | / | / | / | -2% | /
Cn1ncc2c(NCc3ccccc3)nc(NCCCO)nc21 | -9% | 13% | 5% | 11% | 2% | -25
O=C(NCCNc1ccc(Cl)cc1[N+](=O)[O-])c1ccccc1F | -18% | -7% | ? | 21µM* | 3% | -7
COc1ccccc1/C=C/c1cnccn1 | -5% | 5% | -14% | ? | / | /
CCN1c2ccccc2NC2N=C(OC)C(c3ccccc3)C21 (configuration not stated) | 12µM* | 11µM* | 13µM* | 13µM* | -5% | 43
CCCCc1nn2c(=O)cc(COC(=O)CNC(=O)COc3ccc(C)cc3)nc2s1 | 3% | -7% | -21% | 7% | 8% | /
Cc1ccc2nc3c(c(Nc4cccc(O)c4)c2c1)CCC3 | ? | -19% | ? | ? | / | 118
CCCC[C@H](CC)CN=C(N)NC(N)=NCCCCCCN=C(N)NC(N)=NC[C@@H](CC)CCCC | / | / | / | / | 8%[21 µM] | /
O=C1C(Cl)=C(NS(=O)(=O)c2ccc([N+](=O)[O-])cc2)C(=O)c2ccccc21 | 10µM* | -191% | ? | 8.2µM* | / | -102*
CO[C@@H]1COC(=O)[C@H](CCSC)NC(=O)C/C=C\[C@@H](C)COC(=O)[C@@H]2CCCN2C(=O)C/C=C\[C@H]1C | / | / | / | / | 7%[21 µM] | /
COc1cccc(CN(C(=O)c2cccc(C)c2)C2CCS(=O)(=O)C2)c1 (configuration not stated) | -3% | -1% | -23% | 1% | -2% | /
CCCSc1ncc(Cl)c(C(=O)Nc2c(C(=O)c3ccc(F)cc3)oc3ccccc23)n1 | 19% | 2% | / | -6% | 4% | /
CCc1ccc(Nc2n[n+](C)c(-c3ccncc3)s2)cc1 | 16µM* | -47% | ? | 26µM* | / | 37
Cc1ccc(C(=O)NC(=S)Nc2ccc(CN3CCOCC3)cc2)cc1 | 21µM* | -18% | -1% | ? | 7% | -29
Cc1cc(Cl)ccc1OC(C)C(=O)Nc1ccccc1N1CCOCC1 (configuration not stated) | ? | 10% | 0% | ? | 2% | -58*
Cc1ccc2c(c1)nnn2C1CCN(CC(=O)Nc2ccc(F)cc2)CC1 | ? | 7% | -16% | 21µM* | / | ?
CSc1cccc(NS(=O)(=O)c2ccc(-c3coc(C)n3)cc2)c1 | ? | -18% | ? | 15µM* | 5% | 17
CCCc1cnc2c(c1SCc1cccc(C)c1)c(=O)n(C)c(=O)n2C | 16µM* | -10% | -2% | ? | -8% | /
COc1ccc(C(=O)Nc2cc(S(=O)(=O)c3ccc(Cl)cc3)c(O)c(C)c2C)cc1 | -29% | -23% | ? | ? | 2% | /
COc1ccc(-n2c(=O)[nH]c3cc(C(=O)NCCc4ccc(Cl)cc4)ccc3c2=O)cc1OC | 23µM* | -5% | -24% | 15µM* | 3% | 12
CCc1ccc(OCC2c3cc(OC)c(OC)cc3CCN2C(=O)Cc2ccc(OC)c(OC)c2)cc1 (configuration not stated) | ? | -23% | 11µM* | ? | 16% | /
CCCn1c(=N)c(S(=O)(=O)c2ccc(F)cc2)cc2c(=O)n3cccc(C)c3nc21 | ? | 5% | 3% | -28% | 5% | 0
C[C@@H]1O[C@@H](O[C@H]2[C@H](Oc3cc(O)c4c(c3)OC(c3ccc(O)cc3)CC4=O)O[C@H](CO)[C@@H](O)[C@@H]2O)[C@H](O)[C@H](O)[C@H]1O (some centres not stated) | 1% | 0% | 12% | 2% | / | 9
SMILES | TDP1 cell CPT | HepG2 tox | TGFb inhibitor | DT40 TDP1 no CPT | TDP1 block | IL-1B inflam inh
CC[C@H](C)[C@H](NC(=O)[C@H](Cc1ccccc1)NC(=O)[C@H](CCC(=O)O)NC(=O)[C@H](CCCCN)NC(=O)[C@H](C)NC(=O)[C@H](C)NC(=O)[C@H](CCC(N)=O)NC(=O)CNC(=O)[C@H](CCC(=O)O)NC(=O)[C@H](CC(C)C)NC(=O)[C@H](Cc1ccc(O)cc1)NC(=O)[C@H](CO)NC(=O)[C@H](CO)NC(=O)[C@@H](NC(=O)[C@H](CC(=O)O)NC(=O)[C@H](CO)NC(=O)[C@@H](NC(=O)[C@H](Cc1ccccc1)NC(=O)[C@@H](NC(=O)CNC(=O)[C@H](CCC(=O)O)NC(=O)[C@H](C)NC(=O)[C@@H](N)Cc1cnc[nH]1)[C@@H](C)O)[C@@H](C)O)C(C)C)C(=O)N[C@@H](C)C(=O)N[C@@H](Cc1c[nH]c2ccccc12)C(=O)N[C@@H](CC(C)C)C(=O)N[C@H](C(=O)N[C@@H](CCCCN)C(N)=O)C(C)C | / | / | / | / | 9% | /
CC1(C(=O)Nc2cnc3ccccc3c2)CCN1Cc1ccc(OC(F)(F)F)cc1 (configuration not stated) | ? | -34% | ? | ? | / | 10
Cc1cccc(N2C(=O)C(CC(=O)Nc3cccc(F)c3)N(Cc3cccs3)C2=O)c1 (configuration not stated) | ? | -36% | -22% | 18µM* | 0% | /
COc1ccc(CC(N)c2csc(Nc3ccccn3)n2)cc1 (configuration not stated) | 23µM* | -63% | ? | 26µM* | / | -50*
CCNc1ncc2nc(C)c(=O)n(Cc3cccs3)c2n1 | -4% | / | / | -23% | / | /
CCN(CC)c1ccc(NC(=O)c2cc(C)nc3c2c(C)nn3-c2ccc(C)cc2)c(C)c1 | ? | 5% | 14% | ? | 3% | /
Oc1ccc(CNc2ccc(F)cc2)c2cccnc12 | 2.9µM* | -67% | ? | 1.6µM* | 8% | -3
CC1=C(C(=O)Nc2ccc(Cl)cc2)C(C(C)C)n2nc(SCc3cccc(C)c3)nc2N1 (configuration not stated) | ? | 0% | -4% | ? | 2% | /
CCc1nc2sc3c(O)cc(=O)[nH]c3c2cc1C | ? | -2% | -2% | 12µM* | -5% | -7
Nc1cccc2c1C(=O)N(CCOc1ccc(F)cc1)C2=O | -14% | -1% | 15% | -15% | -1% | 15
O=C(CN1CCOCC1)Nc1ccccc1Sc1ccc(Cl)cc1 | ? | -1% | -3% | 6.5µM* | 5% | -59*
CC(C)(C)OC(=O)NCc1ccc(CNC(=O)c2nc[nH]c2C(=O)N2CCN(c3ccccc3)CC2)cc1 | ? | -25% | ? | 26µM* | 5% | 18
CCN(c1ccccc1)S(=O)(=O)c1cccc(C(=O)Nc2cccc(C)n2)c1 | 23µM* | -17% | -12% | 21µM* | / | -4
O=C(Nc1ccccc1F)c1coc(=O)c(Br)c1 | 0.52µM* | 2% | 12% | 1.6µM* | 20µM* | 0
COc1ccc(-c2nc3ccccc3c(=O)n2Cc2ccccc2)cc1COc1ccc(NC(C)=O)cc1 | / | / | / | / | 1% | /
C[C@H](NC(=O)COc1ccc(Cl)cc1)C(=O)N1CCC2(CC1)NCCc1[nH]cnc12 | 0% | -4% | 2% | 0% | 2% | -13
CN1/C(=C\C(=O)C[n+]2cccc(C(N)=O)c2)C(C)(C)c2ccccc21 | 13% | 11% | 4% | -15% | 5% | 12
CCCCN(CC)CCCNC(=O)c1cn(CC)c2ccc(S(=O)(=O)N3CCc4ccccc4C3)cc2c1=O | 16µM* | -19% | ? | 18µM* | -5% | /
